Only some compounds are listed: those with a hit (about 5.5% of all), similar ones and a draw of the others.
RORg inh = blocks mouse ROR gamma transcriptional activity; P51450; Drosophila S2 Gal4-RORgamma UAS-luciferase reporter, 20 h; Potency, µM (highest dose often 53.6 µM), for the others: at the top dose activity change, negative = inhibition, most hits filed as inhibitors; hit rate 5.4% among 310,000; note: potency is the fitted concentration of half-maximal effect; % is set by controls: 0 for no effect and ±100 for the full control effect; nearly all actives have a fitted effect of over 60% in size
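ROR gamma transcriptional activity was tracked as Gal4-UAS luciferase output in stably transfected Drosophila Schneider cells, with compound added 1 hr before 700 uM copper sulfate induction and a 20 hr ambient-temperature incubation.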
CBFb-RUNX1 inh = CBF-beta/RUNX1 interaction disruption | Q01196+Q13951 | AlphaScreen CBFb-His/RUNX1-biotin binding, biochemical | Potency, µM (top dose mostly 59.8 µM), for the others: at the top dose activity, negative = inhibition, hits mostly inhibitors | 230,000 tested, under 10 active | AID 1477; note: % of control where 0% means no effect
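CBFb-His/RUNX1-biotin, 30 nM each, preincubated 20 min RT; compound 15 min RT; Ni + streptavidin beads 50 ng each, 90 min RT; AlphaScreen read.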
CtBP-E1A inh = CtBP/E1A binding inhibition | AlphaScreen GST-E1A/His-CtBP binding, 1536-well; stronger effect = lower value | activity change, % (test concentration not listed) | hit rate 0.49% among 340,000 | AID 651724; in the data active = activity change below about -65%; inconclusive = mostly about -30% to -63%; note: % is set by controls: 0 for no effect and ±100 for the full control effect
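AlphaScreen with 125 nM GST-E1A and 125 nM His-CtBP (5X stocks) in Tris pH 8.0, 300 mM NaCl, BSA, Tween 20, TCEP. Compounds preincubated 2 h at 37 deg C, then glutathione donor/nickel acceptor beads added for 1 h at 37 deg C in dark.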
MBNL1 CUG block = blocks human MBNL1 binding to CUG repeat RNA. TR-FRET MBNL1-His/biotin-(CUG)12 binding, 665/545 ratio. Potency, µM (highest dose often 57.5 µM), for inactives: at the highest dose activity change, negative = inhibition, usual class: inhibitors. hit rate 0.036% among 280,000; active = well fitted inhibition curve with a large enough effect in the signal ratio, with a control signal flat, not every such curve was filed as active; inconclusive = small, poorly fitted or top-dose-only effect, or effect the other way, or a change in a side signal; inactive = no such curve, though single readings can be large or run the other way; the % refers to the signal ratio; note: potency is the fitted concentration of half-maximal effect; % is set by controls: 0 for no effect and ±100 for the full control effect
Target sequence (Q9NR56 whole entry, looked up): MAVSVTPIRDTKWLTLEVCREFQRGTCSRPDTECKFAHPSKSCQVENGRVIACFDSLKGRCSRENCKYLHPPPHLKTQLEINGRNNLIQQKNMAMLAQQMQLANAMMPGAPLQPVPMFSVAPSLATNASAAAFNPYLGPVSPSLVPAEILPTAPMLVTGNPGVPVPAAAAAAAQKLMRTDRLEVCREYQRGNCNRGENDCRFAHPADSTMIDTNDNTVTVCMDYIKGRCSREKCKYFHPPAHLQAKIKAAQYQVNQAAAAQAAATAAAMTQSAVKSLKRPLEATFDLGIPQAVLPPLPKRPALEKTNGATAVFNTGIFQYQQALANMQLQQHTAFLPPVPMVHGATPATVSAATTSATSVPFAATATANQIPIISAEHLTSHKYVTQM
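MBNL1-His + Biotin-(CUG)12, cpd titration 92 nM–58 uM; Tb anti-His Ab 0.055 ng/ul, SA-XL665 5 nM (final); 60 min RT; ratiometric 665/545 nm, Ex 340 nm; normalized to buffer and full-complex controls.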
Six1-Eya2 inh = Six1/Eya2 interaction inhibition | Q15475+O00167 | AlphaScreen GST-Six1/His-Eya2 binding, biochemical; stronger effect = lower value | activity change, % (concentration not given with the values) | hit rate 0.56% among 360,000 | AID 651725; in the data active = activity change below about -65%; inconclusive = mostly about -30% to -63%; note: % is set by controls: 0 for no effect and ±100 for the full control effect
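GST-Six1 + His-Eya2 (5X stock: 250/500 nM); Tris pH 8.0, 300 mM NaCl, 0.05% BSA, 0.02% Tween 20; GSH donor/Ni acceptor beads; 1 h 37 °C dark; AlphaScreen readout.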
Gal4-VP16 FLuc = inhibits Gal4-VP16 luciferase reporter, ROR gamma counter-screen. AID 2546. Drosophila S2 Gal4-VP16 UAS-luciferase, luminescence, 20 h. hit rate 3.5% among 310,000. Potency, µM (series often up to 53.6 µM), for the others: top-dose activity, negative = inhibition, hits mostly inhibitors;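 note: Gal4-VP16 expression switched on by copper sulfate through the metallothionein promoter; potency is the fitted concentration of half-maximal effect; % is set by controls: 0 for no effect and ±100 for the full control effect; nearly all actives have a fitted effect of over 50% in size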
Numbers without * were called inactive; ? = inconclusive; . = no result given; [ ] = another dose, or the depositor's remark. Unless noted, calls come from the whole dose curve; as a rule, active = well fitted curve in the direction sought with a large enough effect; inconclusive = small, poorly fitted or top-dose-only effect, or another doubt; inactive = no such curve, though single readings can be large; an effect the other way counts as inactive or inconclusive.

SMILES	RORg inh	CBFb-RUNX1 inh	CtBP-E1A inh	MBNL1 CUG block	Six1-Eya2 inh	Gal4-VP16 FLuc
O=C(c1ccc(-c2ccc([N+](=O)[O-])cc2)o1)N1CCCCC1	?	-27%	-10	.	-6	16µM*
N#CCCN(Cc1ccccc1)C(=S)Nc1ccc(F)cc1	0%	25%	9	-8%	-3	-7%
COC(=O)C1=C(C)N(Cc2ccccc2)C(=S)N[C@H]1c1cccc(C(F)(F)F)c1	3.5µM*	.	-19	0%	-5	10µM*
O=C(O)CCc1ccc(-c2cccs2)o1	11µM*	-21%	-1	-3%	-4	?
Cc1ccccc1-n1c(=O)n(Cc2ccccc2)c(=O)c2[nH]cnc21	0.28µM*	0%	-3	5%	-2	13%
C=CCN=c1scc(-c2ccccc2)n1/N=C/c1ccccn1	5µM*	?	?	19%	?	10µM*
CCOC(=O)c1cnc(Nc2nc3ccccc3o2)nc1CSC(=S)N(CC)CC	0.56µM*	-5%	-22	-8%	-10	0.56µM*
C=CCOc1ccc(/C=N/NC(=O)c2c(C)nc3ccc(Cl)cn23)cc1	2.2µM*	.	-2	5%	2	10µM*
CN(C)Cc1nc2c(c(=O)[nH]1)C(C)(C)Cc1ccccc1-2	?	-6%	4	0%	3	?
O=C(N/N=C1\CC(c2ccccc2)Oc2ccccc21)c1ccc(O)cc1 (centres undefined)	-38%	.	-2	9%	-3	?
Cc1cc(C)c(C(=O)COC(=O)CN2C(=O)NC3(CCCC3)C2=O)cc1C	.	.	-2	.	-4	.
CCOc1cccc(NC(=O)C2CC(=O)NC(=Nc3ccccc3)S2)c1 (centres undefined)	?	10%	-2	-7%	3	16%
COC(=O)Cc1ccc(NC(=O)c2ccccc2Cl)cc1	-18%	0%	0	2%	24	-6%[10 µM]
O=C(C#Cc1ccccc1)c1ccccc1	.	.	-10	.	4	.
O=C(O)c1cccc(Nc2nc3ccccc3nc2NS(=O)(=O)c2ccccc2)c1	.	.	2	.	-2	.
CCOc1ccccc1-c1nnc2n1N=C(c1ccc(OC)cc1)CS2	?	0%	.	.	.	-3%
Cc1ccc(S(=O)(=O)n2cnc3ccccc32)cc1[N+](=O)[O-]	1%	.	.	28%	0	-2%
COc1ccc(-c2csc3nc(-c4ccccc4OC)oc(=O)c23)cc1	11µM*	-2%	-4	18%	1	-19%
O=C1CNC(=S)N1c1nc2ccccc2s1	0.79µM*	6%	0	-13%	5	5.6µM*
O=C(CC1CCCC1)Nc1nc2ccccc2[nH]1	8.9µM*	1%	5	-4%	-4	?
COCCSc1nnc(NC(=O)COC)s1	-32%	3%	11	-4%	0	14%
COc1cc(-n2c(C)nc3cccnc32)c(Cl)cc1C(=O)O	9%	.	12	1%	5	-1%
CCCCCCOC(=O)C(C#N)c1nc2ccccc2nc1N1CCOCC1 (centres undefined)	-32%	-10%	9	1%	3	1%
NS(=O)(=O)c1ccc(NC(=S)NC2CCCCC2)cc1	6%	-2%	13	-5%	8	4%
CCOc1ccc(NC(=O)CC2S/C(=N/N=C3CCCCCC3)NC2=O)cc1 (centres undefined)	20µM*	.	-28	-3%	-13	11µM*
SMILES	RORg inh	CBFb-RUNX1 inh	CtBP-E1A inh	MBNL1 CUG block	Six1-Eya2 inh	Gal4-VP16 FLuc
S=c1[nH]nc(-c2ccccn2)n1/N=C/c1cccs1	-38%	?	-1	5%	?	4%
CC(C)CCCC(C)N (centres undefined)	-13%	.	.	.	.	-4%
COc1ccc(CC(=O)NCc2n[nH]c(=S)n2-c2cccc(C)c2)cc1	-34%	2%	8	-2%	5	4%
O=C(N/N=C/c1ccccn1)c1ccccc1	16%	-8%	?	11%	?	-12%
CCOC(=O)c1c(C)[nH]c(C(=O)COC(=O)c2ccco2)c1C	.	.	7	.	-1	.
CC1=NN(C(=O)c2ccccc2Br)C(O)(c2ccc(Cl)cc2)C1 (centres undefined)	4µM*	.	.	-2%	2	8.9µM*
S=C(NCCCc1ccccc1)Nc1ccccc1	16µM*	.	3	1%	2	4µM*
O=C(Nc1nnc(-c2ccccn2)o1)c1cccc(Cl)c1	0.71µM*	?	-29	-11%	-25	1µM*
Cc1occc1C(=O)NNC(=S)NC(=O)COc1ccc(Cl)cc1Cl	16µM*	.	-4	-1%	19	?
O=C(NN=C1CCN(Cc2ccccc2)CC1)c1ccccc1	-39%	-10%	-3	-11%	1	7%
COC(=O)CC1c2ccccc2C(Cc2ccc(OC)cc2)C(C)N1C(=O)OC (centres undefined)	.	9%[13.1 µM]	.	.	.	.
CSC(=S)NN=C(C)c1cccc(C)n1	.	.	-93*	.	-91*	.
C[C@]12CCC(=O)C=C1CCC1C2C(O)C[C@]2(C)C1CC[C@]2(O)C(=O)COC(=O)CCC(=O)O (some centres undefined)	3%	16%	.	.	.	1%
COc1ccc(C2CC(O)(c3ccccc3)Oc3c(C)ccc(C)c32)cc1 (centres undefined)	?	29%	0	-1%	-1	13µM*
O=C[C@@H]1CCCN1C(=O)[C@@H]1CCCN1C(=O)OCc1ccccc1	.	3%	.	.	.	.
CCOc1cc(C(=S)N2CCC(O)CC2)ccc1OS(=O)(=O)c1ccc(Br)cc1	30%	-11%	4	3%	-8	-2%
CCOc1ccc(-c2[nH]ncc2-c2ccccc2)c(O)c1	13µM*	.	.	-5%	-6	?
Cn1nccc1C(=O)NC(=S)Nc1cc(Cl)cc(Cl)c1	2.5µM*	.	3	107%	1	13µM*
CCOC(=O)c1c(-n2cnnn2)sc2c1CCCC2	-14%	7%	7	.	6	-26%
Cc1onc(-c2ccccc2Cl)c1C(=O)NC(=S)Nc1ccc(C(C)C)cc1	1.8µM*	-1%	.	-1%	-2	?
C=CCN1CN(Cc2ccco2)CNC1=S	13µM*	5%	23	-3%	4	?
Cc1ccc(N2C(=O)C3C4C=CC(CNC(=S)N5CCN(c6cccc(C)c6)C(C)C5)(O4)C3C2=O)cc1 (centres undefined)	8.9µM*	-5%	0	3%	7	?
